Records with an inconclusive call do not appear. Activity calls are given as the source filed them. Calls come from the whole dose curve; as a rule, active = well fitted curve in the direction sought with a large enough effect; inconclusive = small, poorly fitted or top-dose-only effect, or another doubt; inactive = no such curve, though single readings can be large; an effect the other way counts as inactive or inconclusive.

Test [1] is described as follows: qHTS Screen of the MIPE 4.0 Collection Against Ewings Sarcoma (TC32) (AID 1259256). Note: nearly all actives have a fitted effect of over 45% in size. Note: potency is the fitted concentration of half-maximal effect. In short, it runs like this: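 CellTiter-Glo luminescence after 48 h compound exposure (titration) gave viability; percent activity used DMSO-treated cells as no inhibition and medium-only wells as full inhibition. Cells grown in RPMI/5% FBS, dosed 4 h post-seeding.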
On the technique in general: In qHTS, concentration-response curves come from the screen itself.

The nature of test [2]: P-glycoprotein substrates identified in KB-8-5-11 adenocarcinoma cell line, qHTS therapeutic library screen (AID 1346987). Note: nearly all actives have a fitted effect of over 65% in size. Note: potency is the fitted concentration of half-maximal effect. An outline of the steps: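 Luminescence from CellTiter-Glo, read 5 min after addition, quantified survival of KB-8-5-11 (P-gp-overexpressing) cells exposed to compounds for 72 h. AC50 was derived from concentration-response curves.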
Test [3] in a line: NS1 protein of Zika virus - qHTS assay to identify small molecule inhibitors in human HEK 293 cells (AID 1347053). Note: nearly all actives have a fitted effect of over 55% in size. Note: potency is the fitted concentration of half-maximal effect. In short, it runs like this: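 TR-FRET signal from two anti-ZIKV NS1 antibodies quantified NS1 in HEK 293 cells 24 h after MR766 infection at MOI = 0.5; compounds were added 1 h before virus. Uninfected cells and infected cells defined the NS1 normalization range.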

Test [4] can be described thus: qHTS of pediatric cancer cell lines to identify multiple opportunities for drug repurposing: Primary screen for TC32 cells (AID 1347089). Note: nearly all actives have a fitted effect of over 60% in size. Note: potency is the fitted concentration of half-maximal effect. In short, it runs like this: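 qHTS, TC32, 48 h drug treatment, CellTiter-Glo luminescence as a proxy for metabolically active cells; primary top concentration 46 µM (MIPE 11-pt, NPC 8-pt); confirmatory 11-pt.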
Test [5] is described as follows: qHTS of pediatric cancer cell lines to identify multiple opportunities for drug repurposing: Primary screen for DAOY cells (AID 1347090). Note: nearly all actives have a fitted effect of over 55% in size. Note: potency is the fitted concentration of half-maximal effect. In short, it runs like this: (§1)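 Cell viability, CellTiter-Glo luminescence; 500-1,000 cells/well, 8- or 11-point titration, 48 h compound exposure at 37 degrees C, 5% CO2. Controls: DMSO neutral, bortezomib 2.3 µM final as positive.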

Test [6] can be described thus: qHTS of pediatric cancer cell lines to identify multiple opportunities for drug repurposing: Primary screen for SJ-GBM2 cells (AID 1347091). Note: potency is the fitted concentration of half-maximal effect. In short, it runs like this: as §1
A short description of test [7]: qHTS of pediatric cancer cell lines to identify multiple opportunities for drug repurposing: Primary screen for A673 cells (AID 1347092). Note: nearly all actives have a fitted effect of over 45% in size. Note: potency is the fitted concentration of half-maximal effect. An outline of the steps: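 Luminescence from CellTiter-Glo, taken after 15 min at room temperature, served as the proxy for metabolically active cells following 48 h treatment. Both potency and efficacy were taken from curves fitted to the titration data.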

Test [8] can be described thus: qHTS of pediatric cancer cell lines to identify multiple opportunities for drug repurposing: Primary screen for BT-37 cells (AID 1347094). Note: potency is the fitted concentration of half-maximal effect. An outline of the steps:
(§2)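 Readout: CellTiter-Glo luminescence, 48 h treatment. Controls DMSO (neutral) and bortezomib 2.3 µM final (positive). Potency and efficacy taken from primary-screen concentration-response curves.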

Test [9] can be described thus: qHTS of pediatric cancer cell lines to identify multiple opportunities for drug repurposing: Primary screen for NB-EBc1 cells (AID 1347095). Note: potency is the fitted concentration of half-maximal effect. An outline of the steps:
as §2

Test [10] can be described thus: qHTS of pediatric cancer cell lines to identify multiple opportunities for drug repurposing: Primary screen for U-2 OS cells (AID 1347096). Note: nearly all actives have a fitted effect of over 50% in size. An outline of the steps:
(§3)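 Cells (500-1,000/well) rested 5 h, then received compounds for 48 h; metabolically active cells were measured by CellTiter-Glo luminescence. Final concentrations spanned up to 46 µM (MIPE, 11-point) or 0.59 nM-46 µM (NPC, 8-point) in primary screens, 11-point in follow-ups.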

Test [11] in a line: qHTS of pediatric cancer cell lines to identify multiple opportunities for drug repurposing: Primary screen for SK-N-SH cells (AID 1347098). Note: nearly all actives have a fitted effect of over 65% in size. In short, it runs like this:
as §3

Test [12] can be described thus: qHTS of pediatric cancer cell lines to identify multiple opportunities for drug repurposing: Primary screen for NB1643 cells (AID 1347099). Note: nearly all actives have a fitted effect of over 50% in size. Note: potency is the fitted concentration of half-maximal effect. In short, it runs like this:
as §2

A short description of test [13]: qHTS of pediatric cancer cell lines to identify multiple opportunities for drug repurposing: Primary screen for LAN-5 cells (AID 1347100). Note: potency is the fitted concentration of half-maximal effect. In short, it runs like this: as §3
Test [14] in a line: qHTS of pediatric cancer cell lines to identify multiple opportunities for drug repurposing: Primary screen for SK-N-MC cells (AID 1347093). Note: potency is the fitted concentration of half-maximal effect. In short, it runs like this:
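Metabolically active cells were quantified by ATP-dependent luminescence (CellTiter-Glo, 15 min at room temperature) following 48 h treatment. Cells had been plated at 500-1,000 per well and settled for 5 h beforehand.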

Test [15] is described as follows: qHTS of pediatric cancer cell lines to identify multiple opportunities for drug repurposing: Primary screen for Saos-2 cells (AID 1347097). Note: nearly all actives have a fitted effect of over 40% in size. Note: potency is the fitted concentration of half-maximal effect. In short, it runs like this:
as §2

Consider `Cc1cc(O)c2c(c1)C(=O)c1cccc(O)c1C2=O`, for which the Potency entry in test [1], in test [2], in test [3], in [4], in [5] and in [6] was “inactive” throughout. Also, the Potency result in [7], in test [8], in test [9], in test [10], in [11] and in [12] was “inactive” throughout. For the same molecule, in test [13], the Potency result is “inactive”.
For `COc1ccnc2[nH]cc(C(=O)C(=O)N3CCN(C(=O)c4ccccc4)C[C@@H]3C)c12`, the Potency in test [1] is 4.18 µM (active). The Potency entry in [2], in test [3], in test [4], in [5], in [6] and in [7] was “inactive” in each case. Further, the Potency entry in test [14], in test [8], in [9], in [10], in test [15] and in [13] was “inactive” each time.
Turning to `CC(C(C)N1CC(=O)NC(=O)C1)N1CC(=O)NC(=O)C1` (stereo not drawn), the Potency result in test [1], in test [2], in test [3], in [4], in test [5] and in [10] was “inactive” in each case. For the same molecule, the Potency result in [11] is “inactive”. The Potency is 0.743 µM (active) in test [6], 0.743 µM (active) in test [14], 0.264 µM (active) in test [9] and 0.743 µM (active) in test [13].
As to `COc1ccc(C[C@@H](C)[C@@H](C)Cc2ccc(OC)c(OC)c2)cc1OC`, the Potency entry in test [1] is “inactive”. The Potency was 7.43 µM (active) in [2]; 0.833 µM (active) in [3]; 9.3 µM (active) in [4]; 0.235 µM (active) in test [5]; 0.418 µM (active) in test [6]; 0.935 µM (active) in [7]. In addition, the Potency in test [14] was 0.833 µM (active); in test [8] it was 0.968 µM (active); in test [9], 0.118 µM (active); in [15], 1.05 µM (active); in test [13] it was 0.187 µM (active).
With `COc1cc([C@@H]2c3cc4c(cc3[C@H](O)[C@H]3COC(=O)[C@@H]23)OCO4)cc(OC)c1OC`, the Potency in test [1] is 0.0372 µM (active); in test [2], 0.418 µM (active); in [3], 0.264 µM (active); in test [4], 0.739 µM (active); in test [5] it was 0.118 µM (active); in [6], 0.0662 µM (active). For the same molecule, the Potency in test [7] was 0.0935 µM (active); in test [14] it was 0.0743 µM (active); in test [9] it was 0.0209 µM (active); in test [15] it was 0.118 µM (active); in test [13] it was 0.0833 µM (active). The Potency entry in test [11] is “inactive”.
With `CCOC(=O)C1=C(C)NC(=S)NC1c1cccc(O)c1` (stereo not drawn), the Potency result in test [1], in test [10] and in [12] was “inactive” in each case. Further, the Potency in [2] is 4.18 µM (active); in test [3], 0.332 µM (active); in test [4], 1.31 µM (active); in test [5] it was 0.469 µM (active); in [6], 0.0372 µM (active); in test [7] it was 0.0469 µM (active). Moreover, the Potency is 0.264 µM (active) in test [14], 0.264 µM (active) in test [9] and 0.187 µM (active) in [13].
For `Cn1cc(-c2ccc3ncc(Cc4ccc5ncccc5c4)n3n2)cn1`, the Potency result in test [1], in test [2], in test [3], in test [4], in test [5] and in test [7] was “inactive” in each case. The Potency entry in test [8], in [9], in test [10], in test [11], in [12] and in test [13] was “inactive” each time. Also, the Potency in [6] is 0.0093 µM (active).
Regarding `CCC[C@H]1C[C@H](C(=O)N[C@@H]([C@@H]2O[C@@H](SC)[C@@H](O)[C@@H](O)[C@@H]2O)[C@H](C)Cl)N(C)C1`, the Potency entry in [1], in [2], in test [3], in [4], in [5] and in [6] was “inactive” each time. In addition, the Potency result in test [14], in test [8], in test [9], in test [10], in test [15] and in test [11] was “inactive” in each case. Besides, the Potency entry in [12] and in test [13] was “inactive” throughout.
For `C[C@H]1O[C@H](O[C@H]2[C@H](O)[C@@H](O)[C@@H](O[C@H]3[C@H](O)[C@@H](O)C(O)O[C@H]3CO)O[C@H]2CO)[C@H](O)[C@@H](O)[C@H]1N[C@H]1C=C(CO)[C@@H](O)[C@H](O)[C@@H]1O` (stereo partly drawn), the Potency entry in [1], in test [2], in test [3], in [4], in test [5] and in test [9] was “inactive” each time. The Potency entry in test [10] and in test [11] was “inactive” throughout. Moreover, the Potency in [6] is 4.69 µM (active); in test [14], 33.2 µM (active); in test [8], 1.72 µM (active); in test [15], 2.35 µM (active); in test [13], 2.35 µM (active).
As for `N#CC(=C(N)Sc1ccc(N)cc1)c1ccccc1C(F)(F)F`, in test [1], the Potency was 5.26 µM (active). Moreover, the Potency result in [2], in test [3], in test [4], in test [5], in test [6] and in test [7] was “inactive” throughout. In addition, the Potency result in [10] and in test [12] was “inactive” throughout.
Turning to `O=C(CN1C(=O)C2(CCCC2)NC[C@H]1c1cc(F)cc(F)c1)Nc1ccc2c(c1)C[C@@]1(C2)C(=O)Nc2ncccc21`, the Potency result in [1], in [2], in test [3], in test [4], in test [5] and in [6] was “inactive” throughout. The Potency result in test [14], in test [8], in test [9], in test [10], in test [15] and in test [11] was “inactive” each time. Besides, the Potency result in [12] and in test [13] was “inactive” throughout.
On to `O=C(NC1CC1)c1cccc(-c2ccc3c(NC(=O)C4CC4)n[nH]c3c2)c1`, for which the Potency in test [1] was 1.32 µM (active); in test [4] it was 9.3 µM (active); in test [5], 1.18 µM (active); in test [6] it was 13.2 µM (active); in test [14] it was 0.372 µM (active); in test [8] it was 3.43 µM (active). Moreover, the Potency in test [15] is 2.96 µM (active); in test [12] it was 0.935 µM (active); in [13] it was 2.09 µM (active). The Potency result in [2] and in test [3] was “inactive” each time.
`C=C(C)[C@@H]1CC[C@]2(C)CC[C@]3(C)[C@H](CC[C@@H]4[C@@]5(C)CC[C@H](O)C(C)(C)[C@H]5CC[C@]43C)[C@@H]12`: the Potency result in test [1], in test [2], in [3], in test [4], in test [6] and in test [7] was “inactive” in each case. The Potency result in test [14], in test [8], in [9], in test [10], in test [15] and in [11] was “inactive” in each case. The Potency result in test [12] and in [13] was “inactive” in each case.
On to `CC(=O)NC(CS)C(=O)O` (stereo not drawn), for which the Potency result in test [1], in [2], in [3], in test [4], in [6] and in test [7] was “inactive” in each case. The Potency result in [14], in test [8], in test [9], in test [10], in [15] and in [11] was “inactive” each time. Also, the Potency result in [12] and in test [13] was “inactive” in each case.
For `O=C(c1ccc(F)cc1)N1CCC[C@H](c2nc(-c3ccc(F)cc3)no2)C1`, the Potency entry in test [1], in [3], in test [4], in test [5], in [7] and in test [14] was “inactive” each time. The Potency result in [8], in test [9], in test [10], in [15], in [12] and in test [13] was “inactive” each time. Moreover, the Potency in test [2] was 0.118 µM (active).
